Bioassay records deposited in PubChem by several laboratories.
Sampled rows, rich in hits. Any-hit rate of the full collection: about 3.6%.
KKLEB tox: CF airway cell cytotoxicity counter-screen; KKLEB CF airway cells viability, ATPlite luminescence, overnight; hits give low values; cells stimulated with P. aeruginosa culture filtrate; AID 602141; 360,000 compounds, 0.36% hits; activity change (cytotoxicity), % at 5 µM;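 active = corrected activity change at or below -50% at 5 µM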
Mdm2-MdmX inh: human Mdm2/MdmX binding inhibition. 330,000 compounds, 3% hits. O15151+Q00987. inhibition, % at 8 µM. SaOS-2 split-luciferase Mdm2/MdmX complementation, luminescence. AID 485346;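 active = inhibition of at least 50% at 8 µM in the primary screen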
HSP90 refold inh: blocks HSP90-mediated luciferase refolding in reticulocyte lysate; 290,000 compounds, 0.91% hits; inhibition, % at 5.6 µM; Rabbit reticulocyte lysate, luciferase refolding luminescence, 3 h; AID 1789;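 active = inhibition above the screen-wide mean plus 3 SD, computed separately per campaign, cut at about 16% in these data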;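 note: inhibitors lower the luminescence because luciferase stays unfolded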
CF NFkB block: blocks PAF-induced NF-kB reporter in cystic fibrosis cells | KKLEB NF-kB-GFP reporter, GFP fluorescence overnight | inhibition, % at 5 µM | 360,000 compounds, 0.86% hits | AID 588850;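 active = at least 50% inhibition at 5 µM, scaled per plate between neutral and stimulator controls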;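 note: PAF is a Pseudomonas aeruginosa culture filtrate used as stimulus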
LGR2 antag: Drosophila LGR2 receptor signaling inhibition. HEK293 LGR2, CRE-luciferase, bursicon-stimulated, 4 h. inhibition, % at 9.99 µM. 380,000 compounds, 0.35% hits;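 active = drop in luminescence signal, shown as inhibition above about 50% in the replicate tests, limit read from the data, passing the limit was not always enough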;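 note: agonist challenge used bursicon conditioned medium at about half maximal strength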
Peg3 promoter: reduces Peg3 promoter-driven luciferase expression in HeLa; HeLa PEG-Prom luciferase reporter, luminescence, overnight; inhibition, % at 20 µM; 360,000 compounds, 1.7% hits; AID 588405;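 active = inhibition of at least 50% at 20 µM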
Mdm2 MdmX conf: human Mdm2/MdmX binding inhibition, confirmed; shares compounds with Mdm2-MdmX inh; luminescent assay; inhibition, % at 8 µM; 10,000 compounds, 55% hits; AID 489028; in the data active = inhibition above about 40%
FLuc counter: full-length luciferase inhibition in Mdm2/MdmX counter-screen; shares compounds with Mdm2-MdmX inh; SaOS-2 full-length luciferase counterscreen, luminescence; inhibition, % at 8 µM; 6,200 compounds, 77% hits; AID 504607;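 active = mean inhibition at 8 µM reaching about 37%, which flags the compound as non-specific, limit read from the data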;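 note: p53-null SaOS-2 cells with luciferase driven by a doxycycline-inducible promoter; compound on cells about two nights before reading with doxycycline added after day one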
Large screens that a line does not name were inactive (follow-up assays come after a bar, where shown); ! = a repeat was not active.

CN(C)C(=O)[C@@H]1[C@@H](CO)[C@@H]2Cn3c(cccc3=O)[C@H]1N2CC1CCCC1	none (no result: KKLEB tox, Mdm2-MdmX inh, HSP90 refold inh, CF NFkB block, Peg3 promoter)
N/C(=N\OC(=O)c1cccc(Br)c1)c1ccccc1	LGR2 antag inconclusive
COc1ccc(C(OCC(O)CNCCc2ccccc2)c2ccc(OC)cc2)cc1 (stereo unspecified)	none (no result: Mdm2-MdmX inh)
O=C1/C(=C\c2ccccc2)SC(=S)N1CCC(=O)N1CCCCC1CCO (stereo unspecified)	Mdm2-MdmX inh 72.1 | Mdm2 MdmX conf inactive
CCOc1cc(C(=O)O/N=C(\N)c2ccc([N+](=O)[O-])cc2)cc(OCC)c1OCC	Mdm2-MdmX inh 67 (no result: LGR2 antag) | Mdm2 MdmX conf 46 | FLuc counter 92
Cc1cc2cc(CN(Cc3ccco3)S(=O)(=O)c3c(C)ccc4nsnc34)c(=O)[nH]c2cc1C	Mdm2-MdmX inh 61 (no result: LGR2 antag) | Mdm2 MdmX conf 54 | FLuc counter 54
O=C(CCl)Nc1cccc(S(=O)(=O)NC2=NCCC2)c1	Mdm2-MdmX inh 53.5 | Mdm2 MdmX conf 43.8 | FLuc counter 68.2
Cc1cccc(C(=O)O/N=C(\N)c2ccc(Br)cc2)c1	Mdm2-MdmX inh 51 | Mdm2 MdmX conf inactive
Cc1ccc(S(=O)(=O)N2C[C@H](O)COC[C@@H]3O[C@@H](CC(=O)N[C@H]4CCN(Cc5ccccc5)C4)CC[C@H]32)cc1	none (no result: KKLEB tox, Mdm2-MdmX inh, HSP90 refold inh, CF NFkB block, Peg3 promoter)
COc1ccc(OCc2n(CC(=O)OC3CC(C)CCC3C(C)C)c3ccccc3[n+]2C)cc1 (stereo unspecified)	KKLEB tox -52.9, Mdm2-MdmX inh 94.3, CF NFkB block 64.3, Peg3 promoter 100.0 | Mdm2 MdmX conf 97.2 | FLuc counter 58.6
COc1ccc(NC(=O)c2c(F)c(F)c(F)c(F)c2F)cc1Cl	none (no result: LGR2 antag)
Cc1cc(C)cc(C(=O)O/N=C(\N)c2ccc(Br)cc2)c1	Mdm2-MdmX inh 100 (no result: LGR2 antag) | Mdm2 MdmX conf 78 | FLuc counter 90
O=C1/C(=C/c2ccccc2)SC(=S)N1CC(=O)N1CCCCC1c1cccnc1 (stereo unspecified)	Mdm2-MdmX inh 84.9, Peg3 promoter 58.7 | Mdm2 MdmX conf inactive | FLuc counter inactive
O=[N+]([O-])c1ccc(NC(=S)NCc2ccncc2)cc1	none
CC(=O)Nc1ccc2c(c1)C(=O)N(C)[C@@H]1CC[C@H](CC(=O)NC3CCCCC3)O[C@@H]1CO2	none (no result: KKLEB tox, Mdm2-MdmX inh, HSP90 refold inh, CF NFkB block, Peg3 promoter)
CC1=CC(C)(C)N2C(=O)C3(C(C#N)=C(N)OC4=C3C(=O)CCC4)c3c(C)c(C)cc1c32 (stereo unspecified)	none (no result: LGR2 antag)
COc1cc2nc(SCc3ccc(F)cc3)n(Cc3cccs3)c(=N)c2cc1OC	none (no result: LGR2 antag)
COc1ccc(C(=O)N/N=C/c2ccc(OC(=O)c3ccccc3)cc2)cc1	none
C=CCOc1c(Cl)cc(CNc2ccc(C)c(Cl)c2)cc1OC	Mdm2-MdmX inh 76 (no result: KKLEB tox, CF NFkB block, LGR2 antag, Peg3 promoter) | Mdm2 MdmX conf 77 | FLuc counter 97
Nc1c(Cl)c(Cl)nc(C(=O)OCC(=O)NCc2ccccc2)c1Cl	none (no result: HSP90 refold inh)
CC[C@@]1(C(=O)OC)N[C@H](CN(C)C(=O)c2ccc(C(C)(C)C)cc2)[C@@H]2C(=O)N(Cc3ccccc3)C(=O)[C@@H]21	none (no result: HSP90 refold inh)
COC(=O)Nc1nc2c(s1)CCCC2	none (no result: LGR2 antag)
COC(=O)c1cccc(NC(=O)Nc2ccc(Cl)c(Cl)c2)c1	Mdm2-MdmX inh 80.5 | Mdm2 MdmX conf 80.0 | FLuc counter 40.2
COc1cccc(/C=N/NC(=O)CCn2c3ccccc3c3ccccc32)c1	none
CC(C)NC(=O)N[C@@H]1C=C[C@H](CC(=O)NCc2ccc(Oc3ccccc3)cc2)O[C@H]1CO	none (no result: KKLEB tox, Mdm2-MdmX inh, HSP90 refold inh, CF NFkB block, Peg3 promoter)
Cc1cccc(C(=O)O/N=C(\N)c2ccc(Cl)cc2)c1	Mdm2-MdmX inh 51 | Mdm2 MdmX conf inactive
CO[C@H]1CN(C)C(=O)c2ccc(NC(=O)C3CCC3)cc2OC[C@H](C)N(CC2CCCCC2)C[C@H]1C	none (no result: KKLEB tox, Mdm2-MdmX inh, HSP90 refold inh, CF NFkB block, Peg3 promoter)
O=C(CCCN1C(=O)/C(=C/c2ccc(F)cc2)SC1=S)NCCCn1ccnc1	none
COc1cc2c(c(OC)c1OC)-c1ccc(NC(=O)c3ccc(F)cc3)c(=O)cc1[C@@H](NC(C)=O)CC2	Mdm2-MdmX inh 62 | Mdm2 MdmX conf 52 | FLuc counter 78
COc1cc(C2c3cc4c(cc3C(O)C3COCC23)OCO4)cc(OC)c1OC (stereo unspecified)	none (no result: Mdm2-MdmX inh, HSP90 refold inh)
N/C(=N\OC(=O)Nc1ccccc1)c1ncc(C(F)(F)F)cc1Cl	Mdm2-MdmX inh 51 (no result: LGR2 antag) | Mdm2 MdmX conf inactive
CCCNC(=O)[C@H]1[C@H](CO)[C@H]2Cn3c(cccc3=O)[C@H]2N1CC1CCCC1	none (no result: KKLEB tox, Mdm2-MdmX inh, HSP90 refold inh, CF NFkB block, Peg3 promoter)
O=[N+]([O-])c1ccc(NC(=S)NCCc2ccc(Cl)cc2)cc1	Mdm2-MdmX inh 93 (no result: LGR2 antag) | Mdm2 MdmX conf 81 | FLuc counter 46
CCn1cc([N+](=O)[O-])c(C(=O)N2N=C(c3ccc4ccccc4c3)CC2c2ccccc2O)n1 (stereo unspecified)	Mdm2-MdmX inh 61 (no result: LGR2 antag) | Mdm2 MdmX conf 59 | FLuc counter 86
Cn1c(SCC(=O)Nc2cccc(Br)c2)nnc1-c1cc2ccccc2o1	Mdm2-MdmX inh 62.7 (no result: LGR2 antag) | Mdm2 MdmX conf inactive
CC(=NC1CC1)c1c(-c2ccccc2)[nH]n(-c2nc3ccccc3s2)c1=O	none (no result: LGR2 antag)
COC(=O)C1=C(C)N(Cc2ccccc2)C(=NCc2cc(OC)c(OC)c(OC)c2)N[C@H]1c1ccccc1	none (no result: KKLEB tox, CF NFkB block, LGR2 antag, Peg3 promoter)
N#C/C(=N/Nc1ccc(OC(F)(F)F)cc1)C(N)=S	Mdm2-MdmX inh 78, CF NFkB block 64 | Mdm2 MdmX conf 88 | FLuc counter inactive
O=C(Nc1nc2ccccc2[nH]1)C1CC1	none
C=CCn1c(O)c(N=NC(=S)Nc2ccccc2F)c2ccccc21	Mdm2-MdmX inh 75.8 | Mdm2 MdmX conf 57.0 | FLuc counter 50.0
Clc1ccc(N2CCN(c3ncnc4c3oc3ccccc34)CC2)cc1	Mdm2-MdmX inh 57.9 (no result: HSP90 refold inh, LGR2 antag) | Mdm2 MdmX conf inactive
Oc1cccc(-c2nc3c4c(ncn3n2)-c2ccccc2CC42CCCC2)c1	Mdm2-MdmX inh 58, LGR2 antag inconclusive, Peg3 promoter 54 | Mdm2 MdmX conf inactive
CCCOc1ccc(-c2c(C(=O)N/N=C(\C)c3cccnc3)nnn2-c2nonc2N)cc1	none
Cn1c(=O)cc(OCCCC(=O)NC2CCCC2)c2ccccc21	Mdm2-MdmX inh 67 (no result: LGR2 antag) | Mdm2 MdmX conf 48 | FLuc counter 86
